Assay results as given in PubChem BioAssay (NCATS).
Where “and” joins values, the source holds several entries; their conditions need not be identical. Equal entries are not always repeated. Records with an inconclusive call do not appear. Calls of active or inactive are those of the source. Calls come from the whole dose curve; as a rule, active = well fitted curve in the direction sought with a large enough effect; inconclusive = small, poorly fitted or top-dose-only effect, or another doubt; inactive = no such curve, though single readings can be large; an effect the other way counts as inactive or inconclusive.

Columns and labels:
[1] = Primary qHTS for inhibitors of nuclear receptor binding SET domain protein 2 (NSD2) in an RCH-ACV wild type WT cells (2C) (AID 1645877); note: nearly all actives have a fitted effect of over 70% in size; note: potency is the fitted concentration of half-maximal effect; for activity change, negative = cell killing: % is set by controls: 0 for no effect and ±100 for the full control effect
[2] = molecular target: Glutathione peroxidase 1 (Homo sapiens) (UniProt P07203); experiment: Primary qHTS Assay for Inhibitors of Recombinant Selenoprotein Glutathione Peroxidase 1 (GPX1) (AID 1845191); note: nearly all actives have a fitted effect of over 65% in size; for activity, negative = inhibition: % is set by controls: 0 for no effect and ±100 for the full control effect
Method in brief: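 GR-coupled readout: NADPH consumption tracked by fluorescence, ex 340/em 450 nm, at t=0 and after 15 min at RT. Final mix 10 nM GPX1, 1 mM GSH, 0.5 mM CHP, 0.5 mM NADPH, 100 nM GR, 0.01% BSA, following 30 min enzyme–compound preincubation.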

[3] = molecular target: Phospholipid hydroperoxide glutathione peroxidase GPX4 (Homo sapiens) (UniProt P36969); experiment: Primary qHTS Assay for Inhibitors of Recombinant Selenoprotein Glutathione Peroxidase 4 (GPX4) (AID 1845192); note: nearly all actives have a fitted effect of over 65% in size; for activity change, negative = inhibition: series mostly up to about 50 µM; % is set by controls: 0 for no effect and ±100 for the full control effect
Method in brief: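 Steps: GPX4 plus compound, 30 min RT; add GR/GSH/NADPH master mix; start with cumene hydroperoxide; read 340/450 nm fluorescence at 0 and 15 min. Finals were 200 nM GPX4, 1 mM GSH, 0.5 mM CHP, 0.5 mM NADPH, 100 nM GR.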

[4] = molecular target: Luciferin 4-monooxygenase (Photinus pyralis) (UniProt P08659); experiment: Primary firefly luciferase (FLuc) qHTS assay for identification of artifact compounds. (AID 1845220); note: nearly all actives have a fitted effect of over 60% in size;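 for activity change, negative = inhibition: series mostly up to about 54 µM; plate controls were DMSO vehicle for no effect and no enzyme for full effect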
Method in brief: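 Enzymatic FLuc inhibition assay: compounds pre-exposed to luciferin/ATP (10 uM each) for 15 min, then purified P. pyralis enzyme at 10 nM added. Read-out: luminescence at 5 min.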

[5] = Primary fluorescence-based thiol-reactive (MSTI) qHTS assay for identification of artifact compounds. (AID 1845221); note: nearly all actives have a fitted effect of over 65% in size; note: potency is the fitted concentration of half-maximal effect;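 for activity change, negative = thiol reactive: series mostly up to about 54 µM; thiol-reactive compounds lower the probe fluorescence signal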
Method in brief: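 Curve-fitted percent inhibition (4-parameter Hill) derived from fluorescence, Ex 525/Em 598 nm, scaled with Acetyl-MSTI and MSTI; 1 h incubation at room temperature.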

[6] = test system: Nanoluciferase (engineered Oplophorus gracilirostris luciferase); experiment: Primary Nanoluciferase (NLuc) qHTS assay for identification of artifact compounds. (AID 1845222);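 note: NLuc secreted into diluted conditioned medium of S16 cells; series mostly up to about 54 µM; 0% = DMSO and -100% = no enzyme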
Method in brief: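 S16 cell supernatant NLuc, 1:55; cpds qHTS; 15 min RT dark; Nano-Glo substrate 1:100, 5 min; luminescence; Hill fit of % inhibition.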

[7] = Primary redox qHTS assay for identification of artifact compounds. (AID 1845223);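 note: 0% = DMSO and 100% = reference compound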
Method in brief: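 Redox-cycling detection via DTT (250 uM final) oxidation coupled to Amplex Red (25 uM)/HRP (250 mU/mL) in HBSS. 15 min preincubation plus 30 min after DTT, room temperature. Ex/Em 525/598 nm; 4-parameter Hill fit against DMSO and 10 uM DA3003.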

Glutathione peroxidase 1 (Homo sapiens), sequence (P07203 whole entry, looked up): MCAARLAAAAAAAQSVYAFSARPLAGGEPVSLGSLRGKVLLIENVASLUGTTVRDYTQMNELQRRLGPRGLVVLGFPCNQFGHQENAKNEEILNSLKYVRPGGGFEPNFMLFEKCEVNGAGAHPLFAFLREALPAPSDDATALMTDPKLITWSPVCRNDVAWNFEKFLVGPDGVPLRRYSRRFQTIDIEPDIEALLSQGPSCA
Phospholipid hydroperoxide glutathione peroxidase GPX4 (Homo sapiens), sequence (P36969 whole entry, looked up): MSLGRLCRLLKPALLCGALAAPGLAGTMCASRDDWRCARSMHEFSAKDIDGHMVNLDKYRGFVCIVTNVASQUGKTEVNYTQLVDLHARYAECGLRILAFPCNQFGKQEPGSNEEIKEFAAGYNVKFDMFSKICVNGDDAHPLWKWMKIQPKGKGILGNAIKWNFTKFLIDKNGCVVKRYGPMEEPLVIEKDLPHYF

C=C1CCC2C(C)(C(=O)O)CCCC2(C)C1CCC(C)CC(=O)O (stereo not given)
inactive: Potency [1] | Potency [2] | Potency [3] | Potency [4] | Potency [5] | Potency [6]

CC(C)S(=O)(=O)N[C@H]1CCOC[C@@H]1c1ccc(-c2ccc(C#N)s2)cc1
inactive: Potency [1] | Potency [2] | Potency [3] | Potency [4] | Potency [5] | Potency [6]

C=CC(C)(C)c1[nH]c2ccccc2c1C[C@@H]1NC(=O)[C@H](Cc2c[nH]c3ccccc23)NC1=O
inactive: Potency [1] | Potency [2] | Potency [3] | Potency [4] | Potency [6]
active: Potency [5] 2.32 µM

C[C@@H]1CC[C@]2(C(=O)OC3OC(CO)C(O)C(O)C3O)CC[C@]3(C)C(=CCC4[C@@]5(C)CC[C@H](O)[C@](C)(C(=O)O)C5CC[C@]43C)C2[C@]1(C)O (stereo not given in full)
inactive: Potency [1] | Potency [2] | Potency [3] | Potency [4] | Potency [5] | Potency [6]

C=C1C(=O)O[C@H]2C1[C@H](OC(=O)/C(=C/CO)COC(=O)/C(C)=C/CO)CC(=C)[C@@H]1CC(=O)[C@@H](C)[C@@H]12 (stereo not given in full)
inactive: Potency [2] | Potency [3] | Potency [4] | Potency [5] | Potency [6]
active: Potency [1] 1.78 µM

CC1(C)CC[C@@]2(C(=O)O[C@@H]3O[C@H](CO)[C@@H](O)[C@H](O)[C@H]3O)C(C1)C1=CCC3[C@@]4(C)CC[C@@H](O[C@@H]5O[C@H](C(=O)O)[C@@H](O[C@@H]6OC[C@@H](O)[C@H](O)[C@H]6O)[C@H](O[C@@H]6OC[C@](O)(CO)[C@H]6O)[C@H]5O)C(C)(C)C4CC[C@@]3(C)[C@]1(C)C[C@H]2O (stereo not given in full)
inactive: activity change, negative = cell killing [1] -88.4% [at 9.23 µM] | Potency [2] | Potency [3] | outcome [4] inactive [at 11.6 µM] | activity change, negative = thiol reactive [5] 54.8% [at 11.5 µM] | activity, negative = inhibition [6] 1.29% [at 11.6 µM]

C=C(C(=O)O)C1CCC2(C)CCC(O)C(=C)C2C1 (stereo not given)
active: Potency [5] 13.4 µM
inactive: Potency [1] | Potency [2] | Potency [3] | Potency [4] | Potency [6]

Cc1cc(Nc2ncc3cc(-c4c(Cl)cccc4Cl)c(=O)n(C)c3n2)ccc1F
inactive: Potency [2] | Potency [3] | Potency [4] | Potency [5] | Potency [6]
active: Potency [1] 0.817 µM

O=C(Nc1ccn[nH]1)c1c(F)cccc1F
inactive: Potency [1] | Potency [2] | Potency [3] | Potency [4] | Potency [5] | Potency [6]

COC1CC(O[C@H]2CC[C@@]3(C)C(=CC[C@]4(O)C3[C@H](OC(C)=O)[C@@H](OC(=O)c3ccccc3)[C@]3(C)[C@@H](C(C)=O)CC[C@@]34O)C2)OC(C)C1OC1CC(OC)C(OC2CC(OC)C(OC3OC(C)C(OC4OC(CO)C(O)C(O)C4O)C(OC)C3O)C(C)O2)C(C)O1 (stereo not given in full)
inactive: activity change, negative = cell killing [1] -8.43% [at 9.23 µM] | outcome [2] inactive [at 9.52 µM] | activity change, negative = inhibition [3] -9.45% [at 9.73 µM] | outcome [4] inactive [at 11.6 µM] | activity change, negative = thiol reactive [5] 29.9% [at 11.5 µM] | activity, negative = inhibition [6] 2.42% [at 11.6 µM]

COC(=O)/C=C/C12COC(C)(C)C1C(O)C(OC(C)=O)C1(C)C2CCC2(C)C(c3ccoc3)OC(=O)C3OC321 (stereo not given)
inactive: Potency [1] | Potency [2] | Potency [3] | Potency [4] | Potency [5] | Potency [6]

Cc1cc2c(F)c(Oc3ncnn4cc(OCC(C)O)c(C)c34)ccc2[nH]1 (stereo not given)
active: Potency [1] 7.28 µM
inactive: Potency [2] | Potency [3] | Potency [4] | Potency [5] | Potency [6]

COc1c2c(c(C)c3c1C(=O)OC3)OC1(C)CC(O)C34OC(OC)(CC(OC(C)=O)C3(C)C1C2)OC4(C)C (stereo not given)
inactive: Potency [1] | Potency [2] | Potency [3] | Potency [4] | Potency [5] | Potency [6]

CN1CCc2nc(C(=O)N[C@@H]3C[C@@H](C(=O)N(C)C)CC[C@@H]3NC(=O)C(=O)Nc3ccc(Cl)cn3)sc2C1
inactive: Potency [1] | Potency [2] | Potency [3] | Potency [4] | Potency [5] | Potency [6]

CC(=O)N1CCN(C(=O)Cc2ccc(Nc3ncc(F)c(Nc4ccc(C(=O)Nc5ccccc5Cl)cc4)n3)cc2)CC1
active: Potency [1] 2.05 µM
inactive: Potency [2] | Potency [3] | Potency [4] | Potency [5] | Potency [6]

CC1(C)CC(NC(=O)C(=O)Nc2ccc(Br)cc2)CC(C)(C)N1
active: Potency [1] 5.78 µM
inactive: Potency [2] | Potency [3] | Potency [4] | Potency [5] | Potency [6]

CCCN1CCN(c2ccc(C(=O)NC3(C(=O)NCC#N)CCCCC3)cc2)CC1
inactive: Potency [1] | Potency [2] | Potency [3] | Potency [4] | Potency [5] | Potency [6]

O=C(O)c1cc2cccc([N+](=O)[O-])c2[nH]1
active: Potency [5] 21.2 µM
inactive: Potency [1] | Potency [2] | Potency [3] | Potency [4] | Potency [6]

COC(=O)C12C(=O)C(C)=C(O)C1(C)C(C)=CC1C3(CO)CCC(O)C(C)(C)C3CCC12C (stereo not given)
inactive: Potency [1] | Potency [2] | Potency [3] | Potency [4] | Potency [5] | Potency [6]

CC(C)[C@@H](CS(=O)(=O)C(C)C)N1C(=O)[C@@](C)(CC(=O)O)C[C@H](c2cccc(Cl)c2)[C@H]1c1ccc(Cl)cc1
active: Potency [1] 515 nM and 662 nM
inactive: Potency [2] | Potency [3] | Potency [4] | Potency [5] | Potency [6]

C[C@@]12C[C@]3(O)O[C@H](O1)[C@]1(COC(=O)c4ccccc4)[C@H]3C[C@@]12O[C@@H]1O[C@H](CO)[C@@H](O)[C@H](O)[C@H]1O
inactive: Potency [1] | Potency [2] | Potency [3] | Potency [4] | Potency [5] | Potency [6]

C[C@@H]1O[C@@H](O[C@H]2[C@H](O)[C@@H](O)[C@H](OC[C@H]3O[C@@H](OC(=O)[C@]45CCC(C)(C)C[C@H]4C4=CCC6[C@@]7(C)CC[C@H](O[C@@H]8OC[C@H](O)[C@H](O[C@@H]9O[C@H](CO)[C@@H](O)[C@H](O)[C@H]9O)[C@H]8O)[C@@](C)(CO)C7CC[C@@]6(C)[C@]4(C)CC5)[C@H](O)[C@@H](O)[C@@H]3O)O[C@@H]2CO)[C@H](O)[C@H](O)[C@H]1O (stereo not given in full)
inactive: outcome [1] inactive [at 9.23 µM] | activity, negative = inhibition [2] -7.31% [at 9.52 µM] | activity change, negative = inhibition [3] -3.72% [at 9.73 µM] | activity change, negative = inhibition [4] 2.93% [at 11.6 µM] | activity change, negative = thiol reactive [5] 205% [at 11.5 µM] | activity, negative = inhibition [6] 3.4% [at 11.6 µM]

COc1cccc(Nc2ncnn3ccc(CN4CC[C@@H](N)[C@H](O)C4)c23)c1
inactive: Potency [2] | Potency [3] | Potency [4] | Potency [5] | Potency [6]
active: Potency [1] 4.68 µM

Cc1cc(-c2cc(O)ccc2Cl)cc2nnc(Nc3ccc(OCCN4CCCC4)cc3)nc12
inactive: Potency [2] | Potency [3] | Potency [4] | Potency [6]
active: Potency [1] 2.9 µM | Potency [5] 3.77 µM

O=C(C(c1ccccc1)c1ccccc1)N1CCN(CC(O)COc2cccc3ncccc23)CC1 (stereo not given)
inactive: Potency [2] | Potency [3] | Potency [4] | Potency [5] | Potency [6]
active: Potency [1] 14.5 µM and 20.9 µM

CC1(C)CC[C@]2(C(=O)O[C@@H]3O[C@H](CO[C@@H]4O[C@H](CO)[C@@H](O)[C@H](O)[C@H]4O[C@@H]4O[C@H](CO)[C@H](O)[C@H](O)[C@H]4O)[C@@H](O)[C@H](O[C@@H]4O[C@H](CO)[C@@H](O)[C@H](O)[C@H]4O)[C@H]3O)CC[C@]3(C)C(=CCC4[C@@]5(C)CC[C@H](O[C@@H]6OC[C@@H](O)[C@H](O)[C@H]6O)[C@@](C)(C(=O)O)C5CC[C@]43C)[C@@H]2C1 (stereo not given in full)
inactive: activity change, negative = cell killing [1] -8.76% [at 9.23 µM] | outcome [2] inactive [at 9.52 µM] | outcome [3] inactive [at 9.73 µM] | activity change, negative = inhibition [4] 3.08% [at 11.6 µM] | activity change, negative = thiol reactive [5] 79.6% [at 11.5 µM] | activity, negative = inhibition [6] 0.986% [at 11.6 µM]

CC1OC(OC2C(C)OC(OC3C(OC(=O)C45CCC(C)(C)CC4C4=CCC6C7(C)CCC(OC8OC(C(=O)O)C(O)C(O)C8OC8OC(CO)C(O)C(OC9OC(C)C(O)C(O)C9O)C8O)C(C)(CO)C7CCC6(C)C4(C)CC5)OC(CO)C(O)C3O)C(O)C2O)C(O)C(O)C1O (stereo not given)
inactive: activity change, negative = cell killing [1] 3.53% [at 9.23 µM] | activity, negative = inhibition [2] -14% [at 9.52 µM] | activity change, negative = inhibition [3] -14.3% [at 9.73 µM] | activity change, negative = inhibition [4] -4.3% [at 11.6 µM] | activity change, negative = thiol reactive [5] 122% [at 11.5 µM] | activity, negative = inhibition [6] 2.74% [at 11.6 µM]

CC(=O)OC[C@H]1O[C@H](O[C@]2(CO)O[C@H](CO)[C@@H](OC(=O)/C=C/c3ccccc3)[C@@H]2O)[C@H](O)[C@@H](O)[C@@H]1O
active: Potency [5] 4.62 µM
inactive: Potency [1] | Potency [2] | Potency [3] | Potency [4] | Potency [6]

CC1CCC2(OC1)OC1CC3C4CCC5C[C@@H](O[C@@H]6O[C@H](CO[C@@H]7OC[C@@H](O)[C@H](O)[C@H]7O)[C@H](O)[C@H](O)[C@H]6O)CC[C@]5(C)C4CC[C@]3(C)C1C2C (stereo not given in full)
inactive: Potency [1] | Potency [2] | Potency [3] | Potency [4] | Potency [5] | Potency [6] | Potency [7]
